The text below walks through data of the supplement of paper PMC9135407.

This test relates to primary human hepatic stellate cells (donor 1). In words: scaled lipid accumulation score (0 = DMSO-like, 1 = nortriptyline-like); higher = stronger HSC inactivation (lipid re-accumulation), active = hit call of the paper. The settings on record: 48 h. As for the experimental part:
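Primary lipid accumulation screen in primary human hepatic stellate cell myofibroblasts (donor 1, passage 8) in 384-well plates. 100 nL of library compound was pin-transferred into 30 µL medium in duplicate, and cells were treated for 48 h. The 'Scaled' score combines distance from plate baseline, toxicity and reproducibility penalties, and is normalised to nortriptyline (positive) and DMSO (negative) controls on each plate. A hit is defined as scaled >0.85 or among the top 3 wells per plate.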

[1] abbreviates: library stock concentration: 10 mM.
Where [2] appears, read: library stock concentration: 80 uM.
Where [3] appears, read: library stock concentration: 400 uM.
The mark [4] stands for this setting: library stock concentration: 2 mM.
Setting [5] is: library stock concentration: 3.33 mM.
The mark [6] stands for this setting: library stock concentration: 1 mM.

Where “and” joins values, the source holds several entries; their conditions need not be identical. Identical values can stand only once. Counter-ions that a name gives are not always drawn. About 620 (11%) of roughly 5,800 compounds showed activity. Shown is part of a subset that was picked to be rich in actives. Unmarked numbers belong to inactive results.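 The calls were made as follows: active = score above a cut-off or among the top three wells of a plate; in these data no inactive exceeds 0.85.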 Some results are limits rather than exact numbers.

`NC/C=C/C(=O)O` [(E)-4-amino-2-butenoic acid]: the “scaled lipid accumulation score” value under setting [1] is not above 0.

As for `CCn1cc(-c2ccnc3[nH]c(-c4cccc(CN(C)C)c4)cc23)c(-c2ccc(NC(=O)N(C)C)cc2)n1` [listing 1 of 2 here], the “scaled lipid accumulation score” value runs as follows: under setting [2], not above 0; under setting [3], not above 0; under setting [4], 0.222.

With `CCn1cc(-c2ccnc3[nH]c(-c4cccc(CN(C)C)c4)cc23)c(-c2ccc(NC(=O)N(C)C)cc2)n1` [listing 2 of 2 here], the “scaled lipid accumulation score” value under setting [1] is 0.863 (active).

In the case of `CN(C)C(=O)Nc1cccc(-c2ccc(N(C)C)cc2)c1` [Atglistatin], the “scaled lipid accumulation score” value reads like this: under setting [5], 0.012; under setting [1], 0.076.

In the case of `NCCNCCNCCN` [Trientine hydrochloride], the “scaled lipid accumulation score” value (library stock concentration: 9.1 mM) is not above 0.

With `CC(=O)Oc1ccc2c(c1)CC[C@@H]1[C@@H]2CC[C@]2(C)[C@@H](OC(C)=O)CC[C@@H]12` [Estradiol diacetate], the “scaled lipid accumulation score” value under setting [1] was not above 0.

On to `N#C[C@@H]1C[C@@H]2C[C@@H]2N1C(=O)[C@@H](N)C12CC3CC(CC(O)(C3)C1)C2` [Saxagliptin], for which the “scaled lipid accumulation score” value is not above 0 under setting [5] and not above 0 under setting [1].

For `N#C[C@@H]1C[C@@H]2C[C@@H]2N1C(=O)[C@@H](N)C12CC3CC(CC(O)(C3)C1)C2`, the “scaled lipid accumulation score” value under setting [1] was not above 0.

As for `O=C(O)CCC/C=C\C[C@H]1C(=O)C[C@@H](O)[C@@H]1/C=C/[C@@H](O)Cc1ccccc1` [16-phenyl tetranor Prostaglandin E2], the “scaled lipid accumulation score” value under setting [6] is not above 0.

Take `CCCCn1c(=O)c2[nH]c(C34CC5CC(CC3C5)C4)nc2n(CCCO)c1=O`: under setting [1], the “scaled lipid accumulation score” value is not above -0.001.

Consider `CN1CCN2c3ccccc3Cc3ccccc3C2C1` (centres undefined) [Mianserin hydrochloride], for which the “scaled lipid accumulation score” value (library stock concentration: 6.6 mM) is 0.236 and the “scaled lipid accumulation score” value under setting [1] is 0.398.

`CN1CCN2c3ncccc3Cc3ccccc3C2C1` (centres undefined) [mirtazapine]: the “scaled lipid accumulation score” value under setting [1] was 0.317.

With `CN1CCN2c3ccccc3Cc3ccccc3C2C1` (centres undefined) [Mianserin hcl], the “scaled lipid accumulation score” value (library stock concentration: 7.6 mM) is 0.348.

Consider `CN1CCN2c3ccccc3Cc3ccccc3C2C1.Cl` (centres undefined) [Mianserin hydrochloride], for which the “scaled lipid accumulation score” value under setting [1] was 0.869 (active).

For the compound `CN1CCN2c3ncccc3Cc3ccccc3C2C1` (centres undefined), the “scaled lipid accumulation score” value under setting [1] was 0.409.

Take `CN1CCN2c3ccccc3Cc3ccccc3C2C1` (centres undefined) [Mianserin HCl]: the “scaled lipid accumulation score” value under setting [5] was 0.172 and the “scaled lipid accumulation score” value under setting [1] is 0.188.

On to `CN1CCN2c3ccccc3Cc3ccccc3C2C1` (centres undefined) [Mianserine hydrochloride], for which the “scaled lipid accumulation score” value is 0.681.

For the compound `CN1CCN2c3ncccc3Cc3ccccc3C2C1` (centres undefined) [Mirtazepine], the “scaled lipid accumulation score” value under setting [1] was 0.053.

In the case of `CN1CCN2c3ncccc3Cc3ccccc3C2C1` (centres undefined) [Mirtazapine], the “scaled lipid accumulation score” value by setting is: under setting [5], not above 0; under setting [1], 0.104.

As to `Cc1c(C)c2c(c(C)c1O)CC[C@@](C)(CCC[C@H](C)CCC[C@H](C)CCCC(C)C)O2` (racemic) [Tocopherol (R,S)], the “scaled lipid accumulation score” value was not above 0.

Consider `CN1CCN(c2c(F)cc3c(=O)c(C(=O)O)cn(CCF)c3c2F)CC1` [Fleroxacin], for which the “scaled lipid accumulation score” value (library stock concentration: 5.4 mM) was not above 0.

With `CCCCCC(=O)/C=C/C=C\C/C=C\C/C=C\CCCC(=O)O` [15-Ketoicosatetraenoic acid], the “scaled lipid accumulation score” value (library stock concentration: 100 uM) was not above -0.021.

In the case of `COc1ccc(CNC(=O)Nc2ncc([N+](=O)[O-])s2)cc1` [listing 1 of 2 here], under setting [1], the “scaled lipid accumulation score” value was 0.864 (active).

Consider `COc1ccc(CNC(=O)Nc2ncc([N+](=O)[O-])s2)cc1` [GSK-3b Inhibitor VIII], for which the “scaled lipid accumulation score” value under setting [5] is not above 0.

Consider `CC(=O)Nc1ncc([N+](=O)[O-])s1`, for which the “scaled lipid accumulation score” value under setting [1] was not above 0.

On to `CC(=O)Nc1ncc([N+](=O)[O-])s1` [Nithiamide], for which the “scaled lipid accumulation score” value was not above 0 under setting [5] and not above -0.001 under setting [1].

As to `COc1ccc(CNC(=O)Nc2ncc([N+](=O)[O-])s2)cc1` [listing 2 of 2 here], under setting [5], the “scaled lipid accumulation score” value is 0.006.

For the compound `O=C(c1ccccc1)c1ccc(N2CCOCC2)cc1O` [DNA-PK Inhibitor V], the “scaled lipid accumulation score” value under setting [5] was not above 0.

`CCCCC(C)(C)[C@H](O)/C=C/[C@H]1C(=O)C[C@H](O)[C@@H]1C/C=C\CCCC(=O)O` [16,16-dimethyl Prostaglandin D2]: under setting [6], the “scaled lipid accumulation score” value is not above 0.

Take `O=C1NC(=O)[C@@H](c2cn3c4c(cccc24)CCC3)[C@@H]1c1c[nH]c2ccccc12` [Tivantinib]: the “scaled lipid accumulation score” value is not above -0.009 under setting [2], 0.071 under setting [3], not above -0.009 under setting [4] and 0.169 under setting [1].

As to `CCCCCC(=O)CC[C@H]1C(=O)C[C@H](O)[C@@H]1C/C=C\CCCC(=O)O` [13,14-dihydro-15-keto Prostaglandin D2], under setting [6], the “scaled lipid accumulation score” value was not above 0.

Regarding `COc1cc(N2CCN(C)CC2)ccc1Nc1nccc(-c2cn(C)c3cnccc23)n1`, the “scaled lipid accumulation score” value is, setting by setting: under setting [5], not above -0.009; under setting [1], 0.446.

Consider `C=CC(=O)Nc1cccc(Nc2nc(Nc3ccc(NC4CN(CCF)C4)cc3OC)ncc2C(F)(F)F)c1`, for which the “scaled lipid accumulation score” value runs as follows: under setting [5], not above -0.009; under setting [1], 0.811.

Take `C=CC(=O)Nc1cc(Nc2nccc(-c3cn(C)c4ccccc34)n2)c(OC)cc1N(C)CCN(C)C` [listing 1 of 3 here]: the “scaled lipid accumulation score” value under setting [1] was not above 0.

As for `C=CC(=O)Nc1cc(Nc2nccc(-c3cn(C)c4ccccc34)n2)c(OC)cc1N(C)CCN(C)C` [listing 2 of 3 here], under setting [4], the “scaled lipid accumulation score” value was 1.01 (active).

`C=CC(=O)Nc1cccc(Nc2nc(Nc3ccc(N4CCN(C(C)=O)CC4)cc3OC)ncc2C(F)(F)F)c1`: the “scaled lipid accumulation score” value by setting is: under setting [5], not above -0.009; under setting [1], 0.063.

With `C=CC(=O)Nc1cc(Nc2nccc(-c3cn(C)c4ccccc34)n2)c(OC)cc1N(C)CCN(C)C` [listing 3 of 3 here], the “scaled lipid accumulation score” value under setting [5] is 0.983 (active).

`CCN1CCCC1CNC(=O)c1cc(S(N)(=O)=O)ccc1OC` (single isomer, unassigned; (-)) [(-)-Sulpiride]: under setting [1], the “scaled lipid accumulation score” value is not above 0.

As to `O=C1CCc2c(ccc3ccccc23)O1` [Splitomicin], the “scaled lipid accumulation score” value under setting [1] is not above -0.006.

With `CCCCC[C@@H](O)/C=C/[C@@H]1[C@H](C/C=C\CCCC(=O)O)[C@@H](O)C[C@H]1O` [8-iso-15(R)-Prostaglandin F2.alpha.], the “scaled lipid accumulation score” value under setting [6] was not above 0.

With `CCCCC[C@H](O)/C=C/[C@@H]1[C@@H](C/C=C\CCCC(=O)NC(CO)CO)[C@@H](O)C[C@H]1O` [Prostaglandin F2.alpha. serinol amide], under setting [6], the “scaled lipid accumulation score” value was not above 0.

Turning to `Nc1ncnc2c1c(I)cn2[C@@H]1O[C@H](CO)[C@@H](O)[C@H]1O` [5-Iodotubercidin], the “scaled lipid accumulation score” value under setting [5] is not above 0.

On to `CCCCC[C@H](O)/C=C/[C@H]1C=CC(=O)[C@@H]1C/C=C\CCCC(=O)O` [Prostaglandin A2], for which the “scaled lipid accumulation score” value under setting [6] was ≤ 0 and ≤ -0.021.

With `N=C(N)N/N=C/c1c(Cl)cccc1Cl` [Guanabenz acetate], the “scaled lipid accumulation score” value is 0.45. For the same compound, the “scaled lipid accumulation score” value (library stock concentration: 6.9 mM) was 0.304. For the setting “library stock concentration: 8.7 mM”, the “scaled lipid accumulation score” value is 0.227. Under setting [1], the “scaled lipid accumulation score” value is 0.426 and 0.365.

As to `N=C(N)NC(=O)Cc1c(Cl)cccc1Cl` [Guanfacine hydrochloride], the “scaled lipid accumulation score” value was not above 0. Under setting [1], the “scaled lipid accumulation score” value is 0.148 and 0.048.

Turning to `N=C(N)NC(=O)Cc1c(Cl)cccc1Cl` [Guanfacine HCl], the “scaled lipid accumulation score” value (library stock concentration: 7.1 mM) was not above -0.006.

As for `N=C(N)N/N=C/c1c(Cl)cccc1Cl` [Guanabenz Acetate], the “scaled lipid accumulation score” value reads like this: under setting [5], not above 0; under setting [1], 0.578.

Turning to `CC(=O)O.N=C(N)N/N=C/c1c(Cl)cccc1Cl` [Guanabenz acetate], under setting [1], the “scaled lipid accumulation score” value was 0.999 (active).

Consider `CCCCCC#CCC#CCC#CCC#CCCCC(=O)O` [5,8,11,14-Eicosatetraynoic acid], for which, under setting [6], the “scaled lipid accumulation score” value is not above -0.021.

For `CCCCCCCCCCCCCCCC(=O)N[C@H]1CCOC1=O` [N-hexadecanoyl-L-Homoserine lactone], the “scaled lipid accumulation score” value under setting [6] is not above 0.

For the compound `C(=C/CCN(C)C)(/c1c2cccc1)\c3c(cccc3)C=C2.Cl` [Cyclobenzaprine hydrochloride], under setting [1], the “scaled lipid accumulation score” value is 0.991 (active).

As to `C(/c1c2cccc1)(=C/CCN(C)C)\c3c(cccc3)C=C2.Cl` [Cyclobenzaprine hydrochloride], the “scaled lipid accumulation score” value was 0.86 (active).

As to `CN(C)CCC=C1c2ccccc2C=Cc2ccccc21` [Cyclobenzaprine hydrochloride], the “scaled lipid accumulation score” value (library stock concentration: 6.4 mM) was 0.579 and the “scaled lipid accumulation score” value under setting [1] is 0.568.

With `CN(C)CCC=C1c2ccccc2C=Cc2ccccc21.Cl` [Cyclobenzaprine HCl], the “scaled lipid accumulation score” value under setting [5] was 0.507 (active).

As to `CN(C)CCC=C1c2ccccc2C=Cc2ccccc21` [Cyclobenzaprine HCl], under setting [1], the “scaled lipid accumulation score” value was 0.745.

`CC(C(=O)O)c1ccc(CC2CCCC2=O)cc1` (centres undefined) [loxoprofen]: the “scaled lipid accumulation score” value under setting [1] is 0.127.

Take `CC(C(=O)O)c1ccc(CC2CCCC2=O)cc1` (centres undefined): under setting [1], the “scaled lipid accumulation score” value was not above 0.

Consider `C=C1CC[C@H](O)C/C1=C/C=C1\CCC[C@]2(C)[C@@H]([C@H](C)CCCC(C)(C)O)CC[C@@H]12` [Calcifediol], for which the “scaled lipid accumulation score” value is, setting by setting: under setting [5], not above 0; (library stock concentration: 5 mM) 0.042; under setting [1], not above 0.

Turning to `Nc1nc2c(ncn2[C@@H]2O[C@H](CO)[C@@H](O)[C@@H]2O)c(=O)[nH]1` [Ara-G hydrate], the “scaled lipid accumulation score” value under setting [1] is not above 0.

Turning to `Oc1ccc(OC2CCCCO2)cc1` (centres undefined) [Deoxyarbutin], the “scaled lipid accumulation score” value is not above 0 under setting [5] and not above -0.001 under setting [1].

Consider `CC(=O)N(CC(O)CO)c1c(I)c(C(=O)NCCO)c(I)c(C(=O)NCC(O)CO)c1I` (centres undefined), for which, under setting [1], the “scaled lipid accumulation score” value was not above 0.

With `O=C(OC[C@@H]1O[C@H]1c1ccccc1)Oc1ccc([N+](=O)[O-])cc1`, the “scaled lipid accumulation score” value under setting [6] was not above 0.

Regarding `CCCCC[C@H](O)/C=C/[C@@H]1[C@@H](CC(=O)CCCCC(=O)O)[C@@H](O)C[C@H]1O` [6-keto Prostaglandin F1.alpha.], the “scaled lipid accumulation score” value under setting [6] was not above 0.

On to `CCCCC[C@H](O)/C=C/[C@@H]1[C@@H](CC(=O)CCCCC(=O)O)[C@@H](O)C[C@H]1O` [6-Keto-prostaglandin F1a], for which, under setting [6], the “scaled lipid accumulation score” value was not above -0.021.

As to `COc1c/c(=C2\C=c3ccccc3=N2)[nH]/c1=C\c1[nH]c(C)cc1C` [Obatoclax Mesylate (GX15-070)], the “scaled lipid accumulation score” value was 0.602 under setting [5] and 0.617 under setting [1].
